# Experimental data from PubChem BioAssay (NCATS).
# Records with an inconclusive call do not appear. A call without a number means that no potency is given here. The source made the active and inactive calls. Unless noted, calls come from the whole dose curve; as a rule, active = well fitted curve in the direction sought with a large enough effect; inconclusive = small, poorly fitted or top-dose-only effect, or another doubt; inactive = no such curve, though single readings can be large; an effect the other way counts as inactive or inconclusive.
# Columns and labels:
# [1] = target: Arylsulfatase A (Homo sapiens) (UniProt P15289); assay: qHTS screen for enhancers of Arylsulfatase A (ASA1): LOPAC Validation Assay (AID 720538)
# Outline: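 Cell-based enhancement test: residual ASA activity in SV40-transformed I179S patient fibroblasts is measured by pNCS turnover (0.5mM final, 14h, room temperature) following 48h compound incubation; higher fluorescence indicates activation.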
# [2] = qHTS for Activators of Parkin Expression: LOPAC Validation Assay (NLuc Reporter) (AID 720572)
# Outline: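 Neuronal line stably carrying a FLuc/NLuc coincidence reporter under the Parkin promoter, seeded 24 h, then dosed in 7-point series for 24 h at 37 C. NLuc luminescence read after FLuc; normalized to DMSO and positive control (100%).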
# [3] = target: T1, Hexokinase-4 (Homo sapiens) + Glucokinase regulatory protein (Homo sapiens) (UniProt P35557+Q14397); assay: qHTS assay for inhibitors of recombinant human GCK-GKRP interaction: Diaphorase-coupled assay (AID 743205)
# Outline: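 Signal derives from resorufin generated by diaphorase, linked to GCK turnover of glucose (5 mM) and ATP (0.4 mM). Enzyme complex was added after a 20-minute compound preincubation and monitored for 30 minutes.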
# [4] = target: T1, Hexokinase-4 (Homo sapiens) + Glucokinase regulatory protein (Homo sapiens); assay: qHTS assay for inhibitors of recombinant human GCK-GKRP interaction: ADP-Glo assay (AID 743206)
# Outline: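 GST-GCK and FLAG-GKRP (15 nM each in the dispensed mix, with 2 uM S6P) react with 0.4 mM ATP and 5 mM glucose (final) in Hepes pH 7.6 for 60 min at room temperature. ADP is measured by ADP-Glo luminescence.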
# [5] = target: T1, Hexokinase-4 (Homo sapiens) + Glucokinase regulatory protein (Homo sapiens); assay: qHTS assay for inhibitors of recombinant human GCK-GKRP interaction: HTRF assay (AID 743207)
# Outline: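 Titration screening format: recombinant GST-GCK and FLAG-GKRP at 5 nM, S6P at 2 uM, labelled anti-tag antibodies, 60 min at RT, dual-wavelength HTRF readout.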
# [6] = qHTS Assay for Identifying Gametocytocidal Compounds (AID 743244); note: potency is the fitted concentration of half-maximal effect; conditions: P. falciparum 3D7 stage III-V gametocytes, alamarBlue, 72 h; max response: hits give low values
# Outline: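 Using 20,000 stage III–V 3D7 gametocytes per well, compounds were incubated 72 h under 37 °C/5% CO2. Viability was then assessed by 24 h alamarBlue reduction, measured fluorometrically at 525/598 nm.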
# [7] = Natriuretic polypeptide receptor (hNpr1) antagonism - Pilot counterscreen GloSensor control cell line (AID 1347045; calls by dose curve; note: potency is the fitted concentration of half-maximal effect)
# Outline: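 HEK293 cells carrying the GloSensor cGMP sensor (GIP/pGS-40F) were loaded with 2% GloSensor reagent for 2 h, exposed to compounds for 30 min, and then stimulated with 50 uM sodium nitroprusside for 20 min at room temperature.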
# [8] = target: T2, Tyrosine-protein phosphatase non-receptor type substrate 1 (Homo sapiens) + Leukocyte surface antigen CD47 (Homo sapiens) (UniProt P78324+Q08722); assay: CD47-SIRPalpha protein protein interaction - LANCE assay qHTS validation (AID 1347057; active = well fitted curve in the direction sought with a large enough effect in the signal ratio, with a control signal flat, not every such curve was filed as active; the % refers to the signal ratio; note: series mostly up to about 38 µM)
# Outline: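 First, His-tagged CD47 and Eu-labelled anti-His antibody met the compound for 30 min; next, site-specifically biotinylated SIRPalpha was added for 30 min; finally streptavidin-APC was added before reading the TR-FRET ratio.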
# [9] = target: T2, Tyrosine-protein phosphatase non-receptor type substrate 1 (Homo sapiens) + Leukocyte surface antigen CD47 (Homo sapiens); assay: CD47-SIRPalpha protein protein interaction - HTRF assay qHTS validation (AID 1347058; active = well fitted curve in the direction sought with a large enough effect in the signal ratio, not every such curve was filed as active; the % refers to the signal ratio; note: series mostly up to about 38 µM)
# Outline: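 TR-FRET read (Ch1/Ch2 ratio) of soluble extracellular CD47 and Avi-biotinylated SIRPalpha domains in PBS pH 7.4 with 0.05% IGEPAL; 7-point compound titration. Sequential 30 min room-temperature steps; non-biotinylated SIRPalpha as control inhibitor.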
# [10] = target: T2, Tyrosine-protein phosphatase non-receptor type substrate 1 (Homo sapiens) + Leukocyte surface antigen CD47 (Homo sapiens); assay: CD47-SIRPalpha protein protein interaction - Alpha assay qHTS validation (AID 1347059);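 note: bead proximity luminescence from CD47 binding SIRPalpha after compound preincubation with SIRPalpha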
# Outline: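 Soluble extracellular domains: Avi-tag biotinylated SIRPalpha (25 nM) preincubated 30 min RT with compound, then 6His-CD47 (12.5 nM) 30 min; Ni-NTA acceptor and streptavidin donor beads (10 ug/mL) 30 min, AlphaScreen read. PBS pH 7.4, 0.05% IGEPAL.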
# [11] = target: Lysine-specific demethylase 5B (Homo sapiens) (UniProt Q9UGL1); assay: Optimization screen for KDM5B Histone Demethylases FDH coupled qHTS against the LOPAC library (AID 1347166)
# Outline: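 KDM5BDeltaAP (200nM final) preincubated 10 min with compound, then 12.5uM H3K4Me3, 25uM a-ketoglutarate, ascorbate, Fe(II), NAD+ and FDH added; 50mM HEPES pH 7.5, 0.01% Tween-20. NADH fluorescence (340/450 nm) change over 30 min, room temperature.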
# [12] = qHTS for inhibitors of adenylyl cyclases using a fission yeast platform: a pilot screen against the NCATS LOPAC library (AID 1347410)
# Outline: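 Inhibition of GNAS-stimulated AC9 activity in S. pombe was inferred from derepression of a PKA-repressed fbp1-GFP reporter, measured as cytometric fluorescence after 18 h at 30C with compounds at up to 57 µM.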
# [13] = Validation qHTS assay for inhibitors of Activation Induced Cytidine Deaminase (AID): UDG Counterscreen signal (AID 1347427)
# Outline: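 Counterscreen read of UDG activity (2 U/mL, 4/3x) in the FRET deamination format with AID (1 uM, 4/3x), DJC20/DJC23 substrates (250 nM, 4x), 4 h at room temperature. NaOH stop, fluorescence at 560 ex/665 em.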
# [14] = target: Single-stranded DNA cytosine deaminase (Homo sapiens) (UniProt Q9GZX7); assay: Validation qHTS assay for inhibitors of Activation Induced Cytidine Deaminase (AID): AID signal (AID 1347429)
# Outline: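 AID and UDG were combined and compounds added at final up to 114 uM, then DJC20/DJC23 FRET substrate was added for 4 hr at room temperature. NaOH was then added for 30 min before fluorescence was read at 540/590 nm.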
# [15] = target: Calcium and integrin-binding protein 1 (Homo sapiens) (UniProt Q99828); assay: Validation qHTS for Identification of Calcium Integrin Binding protein 1 (CIB1) Competitor (AID 1508618)
# Outline: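 Displacement of FITC-alphaIIb peptide (100 nM) from CIB1-GST (1 uM) is monitored by polarization in quantitative HTS format; buffer carries 5 mM CaCl2 and 125 mM NaCl at pH 7.4, incubations are at room temperature.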
# [16] = Counterscreen qHTS for small molecule stabilizers of the endoplasmic reticulum resident proteome: GLuc-NoTag assay (AID 1508627);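 note: SH-SY5Y cells given compound then 100 nM thapsigargin to empty ER calcium; series mostly up to about 76 µM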
# Outline: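 SH-SY5Y cells stably expressing constitutively secreted GLuc (no SERCaMP tag) were pre-incubated 5 h, treated with compound for 19 h, then 100 nM thapsigargin for 4 h at 37C; medium GLuc read by coelenterazine luminescence.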
# [17] = target: Papain (Carica papaya) (UniProt P00784); assay: Primary qHTS assay for inhibitors of the protease papain (AID 1645873);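 note: papain turnover of Z-FR-AMC read as the AMC fluorescence gain over 10 min; series mostly up to about 50 µM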
# [18] = target: Metallo-beta-lactamase type 2 (Klebsiella pneumoniae) (UniProt C7C422); assay: qHTS to identify inhibitors of the New Delhi Metallo-beta-lactamase (NDM): assay validation screen against the NCATS LOPAC Collection (AID 1794843);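 note: nitrocefin turnover by NDM-1 measured as 485 nm absorbance at plateau; series mostly up to about 38 µM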
# Outline: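 Enzyme 2 nM final, 50 mM HEPES pH 7.0, 1 uM ZnSO4, 0.01% Tween20; cpds in DMSO, preincub w/ enzyme; + nitrocefin (50 uM stock); A485 at plateau; no-enzyme column as blank.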
# [19] = target: Glutathione peroxidase 1 (Homo sapiens) (UniProt P07203); assay: Primary qHTS Assay for Inhibitors of Recombinant Selenoprotein Glutathione Peroxidase 1 (GPX1) (AID 1845191); note: nearly all actives have a fitted effect of over 65% in size
# Outline: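 Recombinant GPX1 (10 nM final) was preincubated with compound for 30 min at room temperature, then reacted with 1 mM GSH, 0.5 mM CHP, 0.5 mM NADPH and 100 nM glutathione reductase; NADPH fluorescence (340/450 nm) was read at 0 and 15 min.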
# [20] = target: Phospholipid hydroperoxide glutathione peroxidase GPX4 (Homo sapiens) (UniProt P36969); assay: Primary qHTS Assay for Inhibitors of Recombinant Selenoprotein Glutathione Peroxidase 4 (GPX4) (AID 1845192); conditions: outcome: dose series up to 50 µM unless noted; note: series mostly up to about 50 µM; nearly all actives have a fitted effect of over 65% in size
# Outline: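 GR-coupled readout: 100 nM GR, 1 mM GSH, 0.5 mM NADPH; NADPH fluorescence (ex 340/em 450 nm) read at t=0 and after 15 min RT. GPX4 200 nM, preincubated 30 min with compound; substrate 0.5 mM CHP.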
# T1 sequence (P35557 whole entry, looked up): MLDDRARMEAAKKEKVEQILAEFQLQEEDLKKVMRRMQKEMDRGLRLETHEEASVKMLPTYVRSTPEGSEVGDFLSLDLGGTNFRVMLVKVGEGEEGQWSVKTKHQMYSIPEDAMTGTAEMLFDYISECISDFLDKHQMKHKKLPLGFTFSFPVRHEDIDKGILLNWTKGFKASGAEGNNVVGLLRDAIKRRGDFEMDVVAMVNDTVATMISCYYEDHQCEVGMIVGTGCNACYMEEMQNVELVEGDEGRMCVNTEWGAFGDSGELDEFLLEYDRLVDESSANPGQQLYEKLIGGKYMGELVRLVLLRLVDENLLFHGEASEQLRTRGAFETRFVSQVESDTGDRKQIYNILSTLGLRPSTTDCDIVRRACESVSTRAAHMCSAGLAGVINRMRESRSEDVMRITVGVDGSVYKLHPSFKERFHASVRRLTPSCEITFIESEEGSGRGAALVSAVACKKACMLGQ
# T1 sequence (Q14397 whole entry, looked up): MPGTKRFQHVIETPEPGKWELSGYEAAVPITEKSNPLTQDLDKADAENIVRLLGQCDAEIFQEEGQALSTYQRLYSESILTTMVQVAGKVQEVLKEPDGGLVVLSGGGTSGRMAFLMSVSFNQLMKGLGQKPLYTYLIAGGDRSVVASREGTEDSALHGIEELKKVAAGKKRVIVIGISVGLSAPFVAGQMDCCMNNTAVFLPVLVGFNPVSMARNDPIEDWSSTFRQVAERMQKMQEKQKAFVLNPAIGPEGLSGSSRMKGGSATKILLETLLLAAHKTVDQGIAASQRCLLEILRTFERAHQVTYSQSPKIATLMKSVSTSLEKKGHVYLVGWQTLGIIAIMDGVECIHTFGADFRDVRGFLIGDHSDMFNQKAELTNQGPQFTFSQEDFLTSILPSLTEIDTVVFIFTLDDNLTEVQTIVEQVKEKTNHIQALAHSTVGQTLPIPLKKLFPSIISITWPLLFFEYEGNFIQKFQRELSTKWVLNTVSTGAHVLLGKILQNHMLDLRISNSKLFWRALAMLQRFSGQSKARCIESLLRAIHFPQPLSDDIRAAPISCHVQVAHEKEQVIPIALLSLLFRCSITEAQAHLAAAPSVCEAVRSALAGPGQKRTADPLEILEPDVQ
# T2 sequence (P78324 whole entry, looked up): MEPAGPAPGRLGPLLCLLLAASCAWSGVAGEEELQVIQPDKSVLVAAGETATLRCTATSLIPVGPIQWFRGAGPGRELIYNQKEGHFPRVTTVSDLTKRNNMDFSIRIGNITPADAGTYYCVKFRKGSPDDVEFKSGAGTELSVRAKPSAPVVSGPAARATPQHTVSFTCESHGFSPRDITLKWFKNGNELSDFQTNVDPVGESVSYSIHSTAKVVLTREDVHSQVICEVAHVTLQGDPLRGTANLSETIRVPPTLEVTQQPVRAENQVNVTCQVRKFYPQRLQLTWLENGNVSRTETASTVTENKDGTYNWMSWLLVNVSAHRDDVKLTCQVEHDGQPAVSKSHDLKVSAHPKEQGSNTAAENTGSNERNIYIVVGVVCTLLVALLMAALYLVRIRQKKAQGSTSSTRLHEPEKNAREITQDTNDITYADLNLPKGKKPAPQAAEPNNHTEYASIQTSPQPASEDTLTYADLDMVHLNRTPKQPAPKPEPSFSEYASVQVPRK
# T2 sequence (Q08722 whole entry, looked up): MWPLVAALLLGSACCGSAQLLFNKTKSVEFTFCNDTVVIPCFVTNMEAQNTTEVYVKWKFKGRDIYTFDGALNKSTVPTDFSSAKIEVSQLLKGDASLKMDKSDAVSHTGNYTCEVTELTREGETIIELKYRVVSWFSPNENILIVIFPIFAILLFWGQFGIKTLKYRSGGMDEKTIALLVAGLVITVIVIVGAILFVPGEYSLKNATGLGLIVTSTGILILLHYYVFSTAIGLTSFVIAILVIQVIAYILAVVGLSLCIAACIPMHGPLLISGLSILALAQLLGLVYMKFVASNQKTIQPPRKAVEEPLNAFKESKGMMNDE
# Chain of Papain (Carica papaya) (P00784 whole entry, looked up): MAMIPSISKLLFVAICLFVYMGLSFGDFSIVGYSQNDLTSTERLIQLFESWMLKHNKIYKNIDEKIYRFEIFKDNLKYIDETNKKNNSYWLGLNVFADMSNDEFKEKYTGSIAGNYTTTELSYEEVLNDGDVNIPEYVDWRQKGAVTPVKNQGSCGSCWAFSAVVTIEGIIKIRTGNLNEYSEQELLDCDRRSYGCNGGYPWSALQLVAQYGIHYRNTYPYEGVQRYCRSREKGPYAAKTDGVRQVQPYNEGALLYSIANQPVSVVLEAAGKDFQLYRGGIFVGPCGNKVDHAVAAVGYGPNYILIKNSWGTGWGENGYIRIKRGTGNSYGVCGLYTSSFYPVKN
# Chain of Metallo-beta-lactamase type 2 (Klebsiella pneumoniae) (C7C422 whole entry, looked up): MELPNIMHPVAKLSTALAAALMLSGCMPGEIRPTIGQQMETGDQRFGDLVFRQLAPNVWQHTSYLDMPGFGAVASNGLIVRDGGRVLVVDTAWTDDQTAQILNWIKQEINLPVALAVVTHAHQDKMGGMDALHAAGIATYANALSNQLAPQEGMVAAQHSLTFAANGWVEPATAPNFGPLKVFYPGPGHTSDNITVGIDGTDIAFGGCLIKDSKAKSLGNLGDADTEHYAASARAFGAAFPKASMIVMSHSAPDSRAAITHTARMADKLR
# Chain of Single-stranded DNA cytosine deaminase (Homo sapiens) (Q9GZX7 whole entry, looked up): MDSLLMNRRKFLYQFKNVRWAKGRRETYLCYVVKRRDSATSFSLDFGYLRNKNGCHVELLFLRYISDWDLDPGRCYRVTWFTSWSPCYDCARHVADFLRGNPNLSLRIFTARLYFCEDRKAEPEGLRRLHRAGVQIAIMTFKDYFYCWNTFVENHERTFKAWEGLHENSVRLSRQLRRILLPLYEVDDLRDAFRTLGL
# Chain of Lysine-specific demethylase 5B (Homo sapiens) (Q9UGL1 whole entry, looked up): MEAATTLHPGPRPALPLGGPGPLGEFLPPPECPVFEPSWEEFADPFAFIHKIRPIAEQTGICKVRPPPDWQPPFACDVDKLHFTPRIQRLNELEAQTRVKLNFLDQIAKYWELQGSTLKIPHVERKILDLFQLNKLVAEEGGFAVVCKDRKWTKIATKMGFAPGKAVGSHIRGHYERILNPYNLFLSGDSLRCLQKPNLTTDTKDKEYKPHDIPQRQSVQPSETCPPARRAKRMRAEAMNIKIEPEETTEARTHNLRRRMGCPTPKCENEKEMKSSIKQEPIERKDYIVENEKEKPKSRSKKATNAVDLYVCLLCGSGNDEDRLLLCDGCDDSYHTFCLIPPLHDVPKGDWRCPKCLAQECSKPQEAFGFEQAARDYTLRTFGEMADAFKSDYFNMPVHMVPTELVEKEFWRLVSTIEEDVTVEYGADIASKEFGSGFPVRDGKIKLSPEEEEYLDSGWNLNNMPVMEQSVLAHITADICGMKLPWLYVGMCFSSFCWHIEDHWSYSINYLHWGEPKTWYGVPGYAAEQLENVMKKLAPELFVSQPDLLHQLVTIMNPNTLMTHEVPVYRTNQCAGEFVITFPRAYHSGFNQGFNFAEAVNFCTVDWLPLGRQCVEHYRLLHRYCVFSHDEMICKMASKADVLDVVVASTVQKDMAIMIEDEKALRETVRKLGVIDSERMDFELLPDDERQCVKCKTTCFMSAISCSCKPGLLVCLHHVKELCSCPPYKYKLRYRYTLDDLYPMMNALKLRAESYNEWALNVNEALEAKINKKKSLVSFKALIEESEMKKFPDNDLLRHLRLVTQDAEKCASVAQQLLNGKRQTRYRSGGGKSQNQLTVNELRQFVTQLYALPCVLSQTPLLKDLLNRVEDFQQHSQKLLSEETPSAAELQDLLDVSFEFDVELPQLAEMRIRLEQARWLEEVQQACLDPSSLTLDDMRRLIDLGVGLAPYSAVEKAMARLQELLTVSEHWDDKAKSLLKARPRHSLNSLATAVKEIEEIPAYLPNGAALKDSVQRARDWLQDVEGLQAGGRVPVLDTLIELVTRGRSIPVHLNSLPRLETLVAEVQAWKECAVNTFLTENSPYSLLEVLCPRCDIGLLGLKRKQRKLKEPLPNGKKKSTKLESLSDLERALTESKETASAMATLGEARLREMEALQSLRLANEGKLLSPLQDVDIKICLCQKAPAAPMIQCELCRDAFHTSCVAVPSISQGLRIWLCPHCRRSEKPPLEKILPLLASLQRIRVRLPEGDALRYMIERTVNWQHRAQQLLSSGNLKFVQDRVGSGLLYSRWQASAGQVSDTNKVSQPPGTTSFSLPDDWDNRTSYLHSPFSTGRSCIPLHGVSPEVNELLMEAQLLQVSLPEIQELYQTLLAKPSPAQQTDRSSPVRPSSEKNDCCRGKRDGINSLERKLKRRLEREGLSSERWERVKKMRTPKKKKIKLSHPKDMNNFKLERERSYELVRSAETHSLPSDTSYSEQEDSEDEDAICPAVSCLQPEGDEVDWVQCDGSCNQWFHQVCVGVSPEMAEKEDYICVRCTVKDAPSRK
# Chain of Glutathione peroxidase 1 (Homo sapiens) (P07203 whole entry, looked up): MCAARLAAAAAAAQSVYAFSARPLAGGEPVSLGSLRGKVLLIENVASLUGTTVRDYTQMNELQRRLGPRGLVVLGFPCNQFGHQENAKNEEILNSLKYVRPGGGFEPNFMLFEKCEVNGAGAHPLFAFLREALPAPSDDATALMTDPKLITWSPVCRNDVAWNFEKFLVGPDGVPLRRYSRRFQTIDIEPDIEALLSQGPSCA
# Chain of Arylsulfatase A (Homo sapiens) (P15289 whole entry, looked up): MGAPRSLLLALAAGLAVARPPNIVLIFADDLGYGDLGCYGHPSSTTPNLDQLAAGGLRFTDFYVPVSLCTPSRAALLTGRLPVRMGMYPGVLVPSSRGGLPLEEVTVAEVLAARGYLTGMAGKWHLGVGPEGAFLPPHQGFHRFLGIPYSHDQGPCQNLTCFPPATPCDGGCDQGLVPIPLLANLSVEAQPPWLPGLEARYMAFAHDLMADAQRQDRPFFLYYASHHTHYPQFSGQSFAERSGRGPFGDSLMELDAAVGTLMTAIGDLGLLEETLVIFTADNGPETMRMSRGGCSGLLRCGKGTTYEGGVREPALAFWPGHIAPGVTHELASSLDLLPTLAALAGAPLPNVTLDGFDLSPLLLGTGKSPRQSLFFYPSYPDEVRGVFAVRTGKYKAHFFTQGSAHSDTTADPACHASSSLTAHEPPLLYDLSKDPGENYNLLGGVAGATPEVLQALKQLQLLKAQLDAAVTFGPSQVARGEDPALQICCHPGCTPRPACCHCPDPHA
smiles,measurement,setting,value
S=C(Nc1ccccc1)Nc1nccs1,Potency,[1],inactive
same,outcome,[2],inactive
same,outcome,[3],inactive
same,outcome,[4],inactive
same,outcome,[5],inactive
same,Potency,[6],1.58 µM (active)
same,Potency,[7],13.1 µM (active)
same,outcome,[8],inactive
same,outcome,[9],inactive
same,Potency,[10],inactive
same,outcome,[11],inactive
same,outcome,[12],inactive
same,outcome,[13],inactive
same,Potency,[14],inactive
same,outcome,[15],inactive
same,Potency,[16],inactive
same,Potency,[17],inactive
same,Potency,[18],inactive
same,Potency,[19],inactive
same,Potency,[20],inactive
